High-throughput results deposited in PubChem by National Center for Advancing Translational Sciences (NCATS).
FLuc counter: inhibits or activates purified firefly luciferase, miR-21 counter-screen | purified FLuc, Km substrates, luminescence inhibition | Potency, µM (doses to about 57.5 µM), without a hit: top-dose activity change, negative = inhibition, most hits filed as inhibitors | 6.9% of 360,000 active;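 note: plate controls were vehicle for no effect and reference inhibitor for full effect; nearly all actives have a fitted effect of over 55% in size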
Target sequence (P08659 whole entry, looked up): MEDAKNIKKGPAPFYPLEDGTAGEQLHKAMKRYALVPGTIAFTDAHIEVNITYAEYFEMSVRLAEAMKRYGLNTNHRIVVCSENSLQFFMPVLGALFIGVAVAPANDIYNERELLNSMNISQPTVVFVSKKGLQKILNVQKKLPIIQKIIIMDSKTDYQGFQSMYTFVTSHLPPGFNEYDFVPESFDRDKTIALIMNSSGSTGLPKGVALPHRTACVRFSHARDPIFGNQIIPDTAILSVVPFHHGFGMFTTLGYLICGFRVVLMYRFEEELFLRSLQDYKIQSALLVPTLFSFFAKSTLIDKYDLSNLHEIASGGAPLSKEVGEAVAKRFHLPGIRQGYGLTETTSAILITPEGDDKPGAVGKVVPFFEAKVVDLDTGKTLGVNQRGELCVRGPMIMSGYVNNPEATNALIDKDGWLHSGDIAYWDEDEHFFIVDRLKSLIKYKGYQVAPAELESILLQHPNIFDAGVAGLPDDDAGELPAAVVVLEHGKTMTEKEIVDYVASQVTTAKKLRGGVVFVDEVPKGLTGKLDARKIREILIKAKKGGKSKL
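Purified P. pyralis luciferase, 10 nM final, with Km-level 10 uM D-luciferin and 10 uM ATP in 50 mM Tris acetate pH 7.5, 10 mM Mg acetate, 0.01% Tween-20, 0.05% BSA; 6-point qHTS titration about 60 µM downward; luminescence read.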
Rab9 prom act: activators of Rab9 promoter | Huh7 Rab9 promoter-luciferase reporter, luminescence, 24 h | Potency, µM (top dose mostly 9.22 µM), for inactives: at the top dose activation, negative = inhibition, hits mostly activators | 2.8% of 320,000 active | AID 485297; note: % of control where 0% means no effect; nearly all actives have a fitted effect of over 60% in size
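Measured in stably transfected Huh7 cells bearing a Rab9 promoter–luciferase construct: 24 h compound treatment at 37 °C, followed by luminescence detection.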
SMN2 splice enh: SMN2 splice variant enhancement; HEK293 SMN2-luciferase splicing reporter, luminescence, 30-36 h; Potency, µM (series often up to 46.1 µM), without a hit: at the highest dose activity change, positive = activation, hits mostly activators; 2.8% of 210,000 active; AID 1458; note: % of control where 0% means no effect; nearly all actives have a fitted effect of over 55% in size
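HEK293 cells carry an SMN2 minigene-luciferase reporter in which exon 7 inclusion puts luciferase in frame. Cells were seeded at 2000 cells/well, attached for 10-12 hours, then exposed to compounds for 30-36 hours at 37C before ONE-Glo luminescence.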
ELG1 repair inh: blocks ELG1-dependent DNA repair in HEK293T cells | HEK293T ELG1-luciferase reporter, luminescence, 16 h; DNA damage induced by 5-fluorouridine | Potency, µM (titrated, usually from 46.1 µM), for the others: top-dose activity change, negative = inhibition, usual class: inhibitors | 2.3% of 330,000 active; note: % is set by controls: 0 for no effect and ±100 for the full control effect; nearly all actives have a fitted effect of over 55% in size
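Reporter activity after DNA damage by 5-fluorouridine is monitored. Compound-treated cells incubate 16 hr at 37 °C, then ONE-Glo is added for 30 min before luminescence reading.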
ELG1 genotoxic: inducers of genotoxicity in HEK293T ELG1-luciferase cells. HEK293T ELG1-luciferase reporter, luminescence, 16 h. AID 504466. Potency, µM (series often up to 46 µM), for inactives: at the top dose activity change, positive = activation, usual class: activators. 1.3% of 330,000 active; note: % of control where 0% means no effect; nearly all actives have a fitted effect of over 60% in size
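Reporter readout depends on ELG1 protein level, which increases with genetic stress. After 16 hr compound exposure at 37 °C, luciferase activity was quantified using ONE-Glo.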
NPC1 prom act: NPC1 promoter activation. Potency, µM (series often up to 9.22 µM), without a hit: at the top dose activation, most hits filed as activators. 2.4% of 320,000 active. Huh7 NPC1 promoter luciferase reporter, 24 h. AID 485313; note: % of control where 0% means no effect; nearly all actives have a fitted effect of over 60% in size
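Huh7 reporter cells (NPC1 promoter driving luciferase) are dosed with compound for 24 h at 37 °C, 5% CO2; luciferase detection reagent is then added and luminescence measured after 10 min at ambient temperature.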
An asterisk follows results filed as active; ? = inconclusive; · = no result given; [ ] = remark or other dose. An excerpt weighted towards active compounds, which were near 9.3% of everything screened. Calls come from the whole dose curve; as a rule, active = well fitted curve in the direction sought with a large enough effect; inconclusive = small, poorly fitted or top-dose-only effect, or another doubt; inactive = no such curve, though single readings can be large; an effect the other way counts as inactive or inconclusive. Potency is the fitted concentration of half-maximal effect.

SMILES | FLuc counter | Rab9 prom act | SMN2 splice enh | ELG1 repair inh | ELG1 genotoxic | NPC1 prom act
CCN(CC(=O)Nc1c(F)cccc1F)C(=O)c1cc([N+](=O)[O-])ccc1N1CCOCC1 | 4% | 0% | · | -14% | 2% | 0%
CCn1ncc(S(=O)(=O)N2CCN(c3cccc(OC)c3)CC2)c1C | 3% | -5% | · | -7% | -3% | 1%
CC(C)c1nc2ccc(NC(=O)C34CC5CC(CC(C5)C3)C4)cc2[nH]1 | 15µM* | 5% | -5% | ? | 22% | 8%
CC(C)(C)c1ccc(-c2nnc(SCC(=O)O)n2N)cc1 | 11µM* | 8% | 4% | 7% | 6% | 17%
O=C(NCc1cccnc1)c1cc(S(=O)(=O)N2CCCC2)c(Cl)cc1Cl | 6% | -3% | · | 9% | 0% | -6%
COc1ccc(-n2ncc3c(N4CCN(c5cccc(C)c5)C(C)C4)ncnc32)cc1 (configuration not stated) | -2% | · | · | · | · | ·
COc1ccc(NC(C)=O)cc1NC(C)c1nc2sc(C)c(C)c2c(=O)[nH]1 (configuration not stated) | -9% | 1% | 18% | 21µM* | -1% | 0%
COc1cccc(NC(=O)c2cccc3c(=O)c4c([nH]c23)CCCC4)c1 | -7% | · | · | · | · | ·
CCC1CCCCN1S(=O)(=O)c1ccc(C(=O)Nc2nnc(-c3cccs3)o2)cc1 (configuration not stated) | 9% | -25% | -106% | ? | -6% | -28%
O=C(/C=C/c1ccccc1Cl)N(Cc1cccs1)C1CCS(=O)(=O)C1 (configuration not stated) | -17% | 1% | · | ? | -8% | -4%
O=C1Nc2ccccc2Oc2cc([N+](=O)[O-])ccc21 | 1% | 2% | 6% | ? | -1% | 8%
CCCC(=O)OC(=O)CCC | · | · | -1% | · | · | ·
N#Cc1c(CSCC(=O)O)cc(=O)n2c1[nH]c1ccccc12 | ? | -3% | · | -9% | -1% | -2%
COc1ccc(CCNC(=O)c2nc(-c3cccs3)no2)cc1OC | -2% | -2% | -42% | 9.2µM* | -5% | -6%
O=C(/C=C/Nc1ccccc1Oc1ccccc1)c1ccco1 | -26% | -4% | -1% | -2% | 0% | 2%
CCOc1ccc(NC(=O)Nc2ccc3c(c2)nc(C)n3C)cc1 | ? | 13% | · | 21% | 5% | 2%
Cc1cc(N2CCN(C)CC2)ccc1NC(=O)c1c2c(nc3ccccc13)CCN(Cc1ccccc1)C2 | -8% | -32% | -70% | ? | 23µM* | -41%
CN(C)/C=N/c1sc2c(c1C(N)=O)CCCC2 | -5% | 1% | -2% | -9% | 8% | 0%
Cc1ccc2oc(-c3cccc(N)c3)nc2c1 | 0.76µM* | 0.63µM* | · | ? | 2.3µM* | 1µM*
CCOC(=O)N1CCN(C(=O)c2ccc3nc(N4CCC(C)CC4)sc3c2)CC1 | ? | 23% | -11% | ? | 1% | 19%
Cc1ccc(/C=C2\C(=O)ON=C2c2ccccc2)o1 | 1.1µM* | -12% | · | 0% | 1% | 1%
O=C(O)c1ccc(N2Cc3ccccc3C2)cc1O | 24µM* | 27% | -6% | ? | 3% | 21%
O=C(O)c1ccc(-c2nc3ccccc3[nH]2)cc1 | 15µM* | -11% | 14% | 25% | 2% | -2%
CC(C)C(=O)Nc1ccc(-c2csc(-c3ccccc3)n2)cc1 | ? | ? | ? | ? | 22% | 2.2µM*
CCOc1ccc(NC(=O)Cn2ncc3c2-c2cc(C)ccc2OC3)cc1 | 5% | · | -2% | · | · | ·
SMILES | FLuc counter | Rab9 prom act | SMN2 splice enh | ELG1 repair inh | ELG1 genotoxic | NPC1 prom act
CCCSc1nsc(NC(=O)CCC)n1 | 12µM* | 1.4µM* | 5µM* | ? | 8% | 2.8µM*
O=C(NCc1ccc2c(c1)OCO2)c1ccccn1 | -13% | 17% | 13% | ? | 13% | 13%
COc1cccc(/C=C/C(=O)Nc2ccc3c(c2)OCCO3)c1OC | 0.76µM* | 0.4µM* | 2.8µM* | ? | 1.3µM* | 0.4µM*
Cc1ccc(C)n1-c1ccc(C(=O)Nc2ccccc2)cc1 | 9.5µM* | ? | 13µM* | -6% | ? | 28%
CC(=O)Nc1cc(-c2nc3ccccc3s2)ccc1C | 6.7µM* | · | 20% | · | · | ·
O=C(CN1C(=O)c2ccccc2C1=O)N1CCN(C2c3ccccc3-c3ccccc32)CC1 | 3% | 0% | 1%[1.84 µM] | 16µM* | -2% | -9%
CC(=O)N1c2ccccc2N2C(c3c(C)c(C)cc(C)c3C)=NON12 | -4% | -6% | -15% | ? | -6% | -2%
CSc1ccccc1C(=O)C1CCCN(S(=O)(=O)c2c(C)noc2C)C1 (configuration not stated) | -2% | -15% | · | -10% | -6% | 1%
O=C(Nc1cnc2sccn2c1=O)c1ccccc1Cl | 15µM* | ? | 23% | ? | 18µM* | 1.6µM*
CCC1CCCCN1C(=O)COc1ccc(N(C)S(=O)(=O)c2ccc(C)cc2)cc1 (configuration not stated) | 0% | -4% | · | ? | -15% | -8%
CCC(C)(C)NC(=O)C1CCC(CNS(=O)(=O)c2ccc3c(c2)CC(C)N3C(C)=O)CC1 (configuration not stated) | -1% | · | · | · | · | ·
CC(=O)Nc1ccc(C)cc1-c1nc2ccccc2n(CC(=O)c2ccc(Cl)cc2)c1=O | 0% | · | · | · | · | ·
COc1ccc(-c2cc(C(=O)N3CCN(c4cccc(C)c4C)CC3)c3ccccc3n2)cc1OC | ? | -3% | · | ? | -35% | -1%
COc1ccc(-c2cn3nc(SCC(=O)NCC4CCCO4)ccc3n2)cc1 (configuration not stated) | 2.7µM* | 1.6µM* | · | ? | ? | ?
CN(C)S(=O)(=O)c1ccc(C(=O)Nc2cc3c(cc2C(=O)O)OCCCO3)cc1 | 15µM* | 6% | · | 4% | 7% | 15%
Cc1ccc(CCN2CC(C(=O)NCCCN3CCCCC3)CC2=O)cc1 (configuration not stated) | 0% | 0% | · | 11% | -2%[9.26 µM] | 0%
O=C(NCc1ccncc1)C(=O)Nc1nc(C23CC4CC(CC(C4)C2)C3)cs1 | -19% | -6% | -38% | 18µM* | -13% | -9%
O=C1N=C(N2CCN(c3ccccc3)CC2)S/C1=C\c1cn[nH]c1-c1ccccc1 | -7% | 2% | -7% | 4.6µM* | -12% | -1%
CCOc1ccc(C(=O)Nc2nnc(C3=COCCO3)o2)cc1 | -4% | 11% | · | 0% | 2% | 7%
COc1ccc(C(=O)N/N=C\c2coc3ccccc3c2=O)cc1 | 4.8µM* | -5% | · | -13% | -7% | -3%
